USP17 inh: inhibitors of human USP17 deubiquitinase; 6.5% of 47,000 active; Ubiquitin carboxyl-terminal hydrolase 17-like protein 5 (Homo sapiens), A8MUK1; purified USP17, Ub-rhodamine cleavage fluorescence, 3 h; inhibition, % at 50 µM; AID 1645855, 2021
USP30 block: inhibitors of human USP30 deubiquitinase; AID 1645860, 2021; Ubiquitin carboxyl-terminal hydrolase 30 (Homo sapiens), Q70CQ3; purified USP30, Ub-rhodamine cleavage fluorescence; inhibition, % at 25 µM; 5.3% of 47,000 active
USP28 inh: inhibitors of human USP28 deubiquitinase. 3% of 47,000 active. purified USP28, Ub-rhodamine cleavage fluorescence, 30 min. inhibition, % at 25 µM. AID 1645857, 2021
* = called active by the depositor. Shown are actives, neighbours in structure and some others; about 11% of the full set was active somewhere. No stated cut-off is given here; in the data, active means inhibition above about 30%; inactive means the rest.

For O=C1COc2ccccc2C(=O)N1Cc1ccccc1F the results were USP17 inh 10, USP30 block 13 and USP28 inh 22.
`O=C(c1ccco1)N1C[C@H](OCc2cccnc2)[C@H]2OCCC[C@H]21` gave USP17 inh -5, USP30 block -19 and USP28 inh 0.
`CC(=O)N1C[C@H](c2ccccc2)[C@H]2CN(C(=O)c3ccc(=O)[nH]c3)CC[C@H]21` gave USP17 inh 7, USP30 block 30* and USP28 inh 15.
Screening COc1ccc2[nH]c3c(c2c1)CCN1C(=O)N(c2ccccc2C(=O)NCCc2ccccc2)C(=O)[C@]31C returned USP17 inh 11, USP30 block -21 and USP28 inh -12.
For Cc1ccc(Cn2ccc3nc(N4CCN(C)CC4)ncc3c2=O)cc1 the results were USP17 inh 13, USP30 block 25 and USP28 inh 3.
Screening COc1ccc(Cn2nnc(-c3cccc(F)c3)n2)cc1F returned USP17 inh 5, USP30 block 2 and USP28 inh 49*.
CC(=O)c1cccc(NC(=O)C(=O)c2cn(CC(=O)N3CCOCC3)c3ccccc23)c1 was read as USP17 inh -1, USP30 block -124 and USP28 inh -17.
For CCOc1cc(N2CCOCC2)c(OCC)cc1NC(=O)c1cc2c(s1)CCC2 the results were USP17 inh 36*, USP30 block 11 and USP28 inh 13.
`Cc1cccc(CC2CCCN(C(=O)CN3C(=O)NC(C)(C)C3=O)C2)n1` (configuration not stated) gave USP17 inh 0, USP30 block 2 and USP28 inh 2.
Screening COCCN1CC2(CCN(C(=O)Nc3cccc(OC)c3)CC2)C2(CCN(C)C2=O)C1 (configuration not stated) returned USP17 inh -40, USP30 block -69 and USP28 inh -30.
For CCOC(=O)COc1nc(-c2ccccc2)cc(-c2cccs2)c1C#N the results were USP17 inh -5, USP30 block -9 and USP28 inh -14.
For c1cncc(-c2cnc3sc(NCc4ccc5c(c4)OCO5)nn23)c1 the results were USP17 inh 61*, USP30 block 101* and USP28 inh 87*.
For COC(=O)CN1c2ccccc2NC2=C(C(=O)CC(C)(C)C2)C1c1cccs1 (configuration not stated) the results were USP17 inh 2, USP30 block 31* and USP28 inh 9.
For Cc1ccc(N(C)S(=O)(=O)c2cccc(C(=O)OCC(=O)c3ccc(-c4ccccc4)cc3)c2)cc1 the results were USP17 inh -11, USP30 block -189 and USP28 inh -58.
`O=C(Nc1cccc(CO)c1)c1ccc(COc2ccc(Cl)cc2)cc1` gave USP17 inh 14, USP30 block 21 and USP28 inh 19.
Screening CCCN(CCC)CCCNC(=O)C1c2ccccc2C(=O)N(CC(C)C)C1c1cccs1 (configuration not stated) returned USP17 inh -11, USP30 block -4 and USP28 inh -3.
Screening Cc1nn(-c2nc3ccccc3o2)c2c1C(c1ccc(C(=O)O)cc1)CC(=O)N2 (configuration not stated) returned USP17 inh 12, USP30 block 21 and USP28 inh 16.
For COC(=O)Nc1cccn(Cc2c(Cl)cccc2Cl)c1=O the results were USP17 inh 88*, USP30 block 52* and USP28 inh 88*.
`Cc1ccc(NC(=O)N2CCc3[nH]cnc3C2c2ccncc2)c(Cl)c1` (configuration not stated) gave USP17 inh -1, USP30 block 1 and USP28 inh -11.
Screening Cc1ccc2nc(NC(=O)C3CCCN3S(=O)(=O)c3ccc4c(c3)OCCO4)sc2c1 (configuration not stated) returned USP17 inh 7, USP30 block 0 and USP28 inh 53*.
For Cc1onc(-c2ccccc2)c1CNC(=O)C1CCN(c2nccc(C(F)(F)F)n2)CC1 the results were USP17 inh 76*.
Screening CC(NC(=O)c1ccc2c(=O)n3c(nc2c1)CCCCC3)c1ccccc1 (configuration not stated) returned USP17 inh -2, USP30 block -6 and USP28 inh 0.
Screening CN(C(=O)NCc1ccco1)c1nc2c(s1)CN(Cc1ccccc1)C2=O returned USP17 inh 27, USP30 block -42 and USP28 inh 2.
Cc1ccccc1CC(=O)Nc1nnc(C2CC2)s1 was read as USP17 inh 41*, USP30 block 1 and USP28 inh -3.
O=C(/C=C/c1ccccc1)Nc1cc(S(=O)(=O)Nc2cccc(Cl)c2)ccc1Cl was read as USP17 inh 6, USP30 block -12 and USP28 inh 7.
`CC(c1ccccc1)n1c(-c2ccc(F)cc2)nc2c(c(=O)c3ccccc3n2C)c1=O` (configuration not stated) gave USP17 inh 60*, USP30 block 27 and USP28 inh 13.
`O=C(c1ccc2c(c1)OCO2)N1CCN(c2ccccn2)CC1` gave USP17 inh 5, USP30 block 24 and USP28 inh 12.
For Cc1nn(C)c(C)c1CC(=O)Nc1nnc(C2CCCCC2)s1 the results were USP17 inh 11, USP30 block 26 and USP28 inh 41*.
`CCOc1ccc(-n2nnnc2CNC(=O)NCc2ccccc2)cc1` gave USP17 inh -3, USP30 block -15 and USP28 inh 0.
Screening O=C(CSc1ncc(CO)n1Cc1ccc(F)cc1)Nc1ccc2c(c1)OCO2 returned USP17 inh -28, USP30 block -12 and USP28 inh -9.
Screening COc1ccc(C(=O)N(Cc2ccco2)Cc2ccco2)cc1Cl returned USP17 inh 4, USP30 block -2 and USP28 inh 3.
`Cc1cccc(C)c1NC(=O)c1ccn(COc2ccccc2)n1` gave USP17 inh -1, USP30 block 15 and USP28 inh 36*.
Screening O=C1N[C@H]2OCC[C@H]2[C@H](C2CCN(C(=O)c3ccc(=O)[nH]c3)CC2)N1 returned USP17 inh -9, USP30 block -20 and USP28 inh -6.
Cc1ccc(CNC(=O)CCc2csc(NC(=O)c3ccc(=O)[nH]c3)n2)cc1 was read as USP17 inh -11, USP30 block 33* and USP28 inh 23.
Screening CCCCOc1ccc(N(C(=O)CCCC(=O)Nc2ccccn2)C(C(=O)NC2CCCC2)c2ccc(F)cc2)cc1 (configuration not stated) returned USP17 inh -2, USP30 block 2 and USP28 inh 0.
For CC(=O)N1CCc2cc(S(=O)(=O)NC(Cc3ccccc3)C(=O)Nc3cccc(Cl)c3C)ccc21 (configuration not stated) the results were USP17 inh 36*, USP30 block 67* and USP28 inh 70*.
O=C(Nc1nc(-c2ccc(Br)o2)ns1)c1cccc(Cl)c1 was read as USP17 inh 17, USP30 block -126 and USP28 inh -17.
Screening O=C1CC(c2nc(-c3ccc(S(=O)(=O)N4CCCC4)cc3)no2)CN1C1CCCC1 (configuration not stated) returned USP17 inh 19, USP30 block 11 and USP28 inh -7.
`CCOC(=O)N1CCN(S(=O)(=O)c2ccc(C(=O)Nc3ccc(OC)c4ccccc34)cc2)CC1` gave USP17 inh 29, USP30 block 28 and USP28 inh 3.

Source: PubChem BioAssay (Buhrlage Lab, Dana-Farber Cancer Institute and Novartis Institutes for BioMedical Research (Cambridge, Mass))
